The chains are these.
B1: chr5:136976780:136976881:-|3pUTR|ENSG00000152377|msi1|FALSE|unique (ssRNA)
RNA: GGGAGUUCUACAGUCCGACGAUCCUUAAAUUAGCAUGUUCCAAUCCAGUCGGCAUUGCCUGAAUACAGUAGCAUCAUACCUAUAGUUGGUCUUAGAUAAGAAAUGAACUACUUGAUAUAGCAAAGUCCUUUGGCUUCGUAAAUCAACAGAGGAUUGAGCAUCA
B2: chr6:105100707:105100870:-|3pUTR|ENSG00000112276|msi1|FALSE|unique (ssRNA)
RNA: GGGAGUUCUACAGUCCGACGAUCUGAGAUAUAUAUUUUCACAGUCUUUUCUAGAUAUAUUAUUGUUUUAACUUAACAAAUCUUAGCAAUCUCUCAAUGCCUUUUCACUUAUUUUUUUCCAAGUUAUGAUUCUUUUUCCUCACACAACAGAGGAUUGAGCAUCA
B3: chr3:168010103:168010202:-|3pUTR|ENSG00000173905|msi1_unk|FALSE|overlapping (ssRNA)
RNA: GGGAGUUCUACAGUCCGACGAUCGCUCAAACAUAAAUCUGCCUACUGAACUCUAGGAUAUUUAAUUACAAAAAUUAAGAACUUAGACUUUUUUAAAACUUUUGUAUUAGAAAUGCGCAUACAUUUAUAUGAAUAUAUUUUGAUCAACAGAGGAUUGAGCAUCA
B4: chr9:5123879:5124511:-|three_prime_utr|ENSG00000120210|control|control|control (ssRNA)
RNA: GGGAGUUCUACAGUCCGACGAUCCUGGUAAAUUGGAUUGCCAUAUGCAGAAGAAUGAAACUGGACCCAUAUUUAUCACCAUAUAGAAAAAUUAACUCGAUCGAUUACAGACUUAAAUGUAAGAUCUGAAACUAGAAAAAUACUCAACAGAGGAUUGAGCAUCA
B5: chr5:24509697:24509799:-|CDS|ENSG00000040731|unk|FALSE|unique (ssRNA)
RNA: GGGAGUUCUACAGUCCGACGAUCACUCGACUAUGAGAGCCGAAGACUUUAUACUCUGAAAGUCGAAGCAGAAAACACCCAUGUAGAUCCCCGUUUUUAUUACCUAGGACCAUUUAAAGAUACUACCAUAGUGAAAAUCUCUAUCAACAGAGGAUUGAGCAUCA
B6: chr3:168010103:168010202:-|3pUTR|ENSG00000173905|msi1_unk|total|mutant (ssRNA)
RNA: B3 RNA with U53C, A54C, U83C, A84C, U107C, A108C
B7: chr12:48342538:48342639:-|3pUTR|ENSG00000167528|unk|FALSE|unique (ssRNA)
RNA: GGGAGUUCUACAGUCCGACGAUCUUGUUAAACAUUUUGAGUAUCACUCUUGCAUACUGUUACUAUUAUAUUUUCUCUAUAUAUAGACAGAAAGGCCAUUUUAGAAUAUUAAAGGCUCUGAAAAUUUCUGCAGUAGACCCAACUCAACAGAGGAUUGAGCAUCA
B8: chr3:64018827:64018930:-|CDS|ENSG00000163636|unk|FALSE|unique (ssRNA)
RNA: GGGAGUUCUACAGUCCGACGAUCUGAACUCAUGGAUUAUAAAACAUUUGUGACUUAUACUGUCUAUGUCAGUAUGAUUGCCUUAGAAAGACCAGAUCUCAGGGAAAAGGUAAUGACCAAACUUUAAUACUCAAAUUUAAAGACCAACAGAGGAUUGAGCAUCA
B9: chr8:103442975:103443076:+|3pUTR|ENSG00000164934|msi1|FALSE|bound_elsewhere (ssRNA)
RNA: GGGAGUUCUACAGUCCGACGAUCGGACUAGAUUAAUUGCAAACAUUUUAGUUAUAUGUGUAGAGCUUUAUUGUUACUCCUUUUAGCUACCCUGAAAAAUGAUCCUUAAAGGUGGCCUAGUUGGUAAGACUGUUUUAUCCUUAACAACAGAGGAUUGAGCAUCA
B10: chr6:105100707:105100870:-|3pUTR|ENSG00000112276|msi1|total|mutant (ssRNA)
RNA: B2 RNA with U51C, A52C, U83C, A84C
B11: chr12:50748518:50748596:+|3pUTR|ENSG00000066084|msi1_unk|FALSE|overlapping (ssRNA)
RNA: GGGAGUUCUACAGUCCGACGAUCUCAAAUUCAAACUACAGUACUGUGUAAUUAUGUAUAAAGUUUUUUUAUUUAUUUGAAGUUAGACUAGAUAUACGUUUUUAAAUUUAACAUCUGGCUGGACAGUGUUCUAUUAACUCAUUGCAACAGAGGAUUGAGCAUCA
B12: chr20:59325757:59325866:+|3pUTR|ENSG00000124205|unk|FALSE|unique (ssRNA)
RNA: GGGAGUUCUACAGUCCGACGAUCUUAUGUGGAUCUGUUCAAAGUAGUCACUGUAUAUACGUAUAGAGAGGUAGAUAGGUAGGUAGAUUUUAAAUUGCAUUCUGAAUACAAACUCAUACUCCUUAGAGCUUGAAUUACAUUUUUCAACAGAGGAUUGAGCAUCA
B13: chr11:118396625:118396726:+|3pUTR|ENSG00000110344|msi1|FALSE|bound_elsewhere (ssRNA)
RNA: GGGAGUUCUACAGUCCGACGAUCAACUUGACAAUGCUCCCCUGGCUUGCAGGAAAUUAUACUUAUUAUAGCAUCACCAAGUUUAGAAAUCAUCACUAAUUUUCACCCUCUGUUGUCUCUUCAUAUUCUUCUUCCUUUUCCUAACAACAGAGGAUUGAGCAUCA
B14: chr6:43570573:43570674:-|CDS|ENSG00000124571|unk|FALSE|unique (ssRNA)
RNA: GGGAGUUCUACAGUCCGACGAUCGGUGUAGGAAACACAGACAGAAUUGGUGAUGUUUAUCCUUUUGCGACUGGCAGAGGAUGUAGUGACUUUUCAGACACUUCCCCCUCAAAGAAGAAGGGACAUCCAGCAAACAUUAACCCACAACAGAGGAUUGAGCAUCA
B15: chr11:73394502:73394603:+|CDS|ENSG00000054967|msi1|total|mutant (ssRNA)
RNA: GGGAGUUCUACAGUCCGACGAUCCACCAUCUCCACACCGUGCAGGGCCUGGCCUCGCUCUCUGGCCCCUGCUGCUCCCGCUGCCGCCAGAAGAAGUGGCCCGAGGUGCUGCUGUCCCCUGAGGCUGCCGCCGCCACUACUCCUCAACAGAGGAUUGAGCAUCA
B16: chr3:107805913:107806014:+|3pUTR|ENSG00000114439|msi1_unk|FALSE|overlapping (ssRNA)
RNA: GGGAGUUCUACAGUCCGACGAUCUACAUGGAGAUUUAAGUUUAAGAUGGUUUAUAUAAUAGGUUAUACCUACAUUUAUAUUGUAGAAUAAAUAUUAAAAAGCCUGUUCCAGAGACUCCCAAGCAGCCUGGGCAGGCAGAUGUACAACAGAGGAUUGAGCAUCA

Residue numbers refer to the chain shown, from its start. In all, about 5,800 sequences were measured (“enrichment r”: median about 0.68, highest 2% from about 11 on). This excerpt belongs to a sample that is enriched for the highest values.

The target of the assay is T1, UNK ZnF1-6 (called full-length) (human, UniProt Q9C0B0 30-357).
T1 sequence: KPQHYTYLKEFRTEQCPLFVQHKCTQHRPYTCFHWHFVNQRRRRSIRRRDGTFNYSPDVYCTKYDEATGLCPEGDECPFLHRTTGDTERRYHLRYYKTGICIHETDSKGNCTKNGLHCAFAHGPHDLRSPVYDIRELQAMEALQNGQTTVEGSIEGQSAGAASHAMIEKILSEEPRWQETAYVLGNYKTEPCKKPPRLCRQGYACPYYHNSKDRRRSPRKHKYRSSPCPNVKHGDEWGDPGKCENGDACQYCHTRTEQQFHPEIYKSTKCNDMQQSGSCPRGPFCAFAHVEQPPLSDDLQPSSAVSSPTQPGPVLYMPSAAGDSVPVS
The experiment in a line: nsRBNS (natural sequence RNA bind-n-seq); RBNS binding buffer (assumed for nsRBNS): 25 mM Tris pH 7.5, 150 mM KCl, 3 mM MgCl2, 0.01% Triton X-100, 500 ug/ml BSA, 20 U/ml SUPERase-In, 4 C; UNK is unkempt and MSI1 is Musashi-1; names of the RNAs are library labels; protein concentration not given here; high values mean tight binding.
Take B1: the binding signal is 8.89 enrichment R.

B2: the binding signal is 18.7 enrichment R. The same measure for B3: 12.6 enrichment R; for B4: 21.7 enrichment R; for B5: 1.94 enrichment R. Under B6 stands 3.17 enrichment R. In the case of B7, the binding signal came out at 3.54 enrichment R. The same measure for B8: 0.48 enrichment R; for B9: 6.96 enrichment R; for B10: 3.08 enrichment R. The same measure for B11: 6.56 enrichment R; for B12: 20.3 enrichment R.

Take B13: the binding signal was 4.24 enrichment R. The same measure for B14: 0.529 enrichment R; for B15: 0.888 enrichment R. Under B16 stands 1.89 enrichment R.
